# Test results: the supplement of paper PMC11417369
# Whole data set: some 25,000 sequences, median “ln(normalized median fluorescence intensity)” near 7.1, cut for the highest 2% near 10. The entries come from a sample that favours the highest values as a whole.
# Test system: PfSIP2 AP2 domain 1 (GST-tagged)
# Test: gcPBM binding intensity (ln(normalized median fluorescence intensity)); higher = stronger DNA binding
# How it was run: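 Binding of GST-tagged P. falciparum DNA-binding domains, expressed in E. coli and used at about 25 μg on average, was carried out for 1 h in 1× PBS containing 1% milk, 0.2 mg/ml BSA, 0.5% salmon testes DNA and 0.03% Triton X-100. The target was an Agilent 4 × 180k array of primer-extended double-stranded 36-bp intergenic genomic probes plus negative controls, read with Alexa488 anti-GST antibody at 488 nm. Binding intensity is the highest Masliner-normalised natural-log median intensity across replicate spots of either probe orientation.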
row,Sequence,gcPBM binding intensity (ln)
1,ATAATATTTAGGTGTGCACACAAACATACATATATA [CACACA_site9120],8.81
2,TATATATATATATAGGTGCAATATTGAAAAAATATC [GTGCAC_site9535],9.82
3,TATACAAGTATATAGGTGCATATATAAGTATATATT [GTGCAC_site9994],10.3
4,TGAGAGAGAAACGTAGTGCATAAAATCAAATTTAGA [GTGCAC_site9737],7.82
5,TTACTTAAATATAAGTGTCCTCAAAAAAAAAAAAAA [XGTACX_site460],6.94
6,TACTATATCGATACCAGTACAGATTTATAAATAATA [XGTACX_site7491],6.94
7,TTAAAAGTTATGGATACACACATATAAATATAGATT [CACACA_site7175],6.77
8,TCCCCTTAATTTAAAACACACAAACAAATAAGTTAG [CACACA_site5973],6.91
9,ATATAAACAAAGCAGTGCACGTAAACAAAACATATA [CACACA_negctrl_site1076],10.4
10,TATAATTTATTAAGGGGTACATATATTTCATGATAA [XGTACX_site5141],7.19
11,TTTTATAATCATAATAGTACTTTTTCTTTTTCACAT [XGTACX_site5017],6.7
12,TAAAATTAAATGAAATCATTATTCATTTTTATTTTA [CACACA_negctrl_site1281],6.67
13,GGACAAGAATAGTGCACATGCAATGTTATTTTTTAT [TGCATGCA_site450],10.9
14,CAATATATTATATGGGTGCAAACCACATATAAATAA,10.9
15,TATTAAATTATATAGACACACATTATGTATATATAT [CACACA_site345],7.49
16,ATATATTTATTAAGGTGTACAAAAATTATGTTGCAT [XGTACX_site7546],7.16
17,TAAAATATTATCTACGCACACATTAAAATAAAAAAA [CACACA_site3709],7.17
18,AGTGTGTGTAATAAAGTGCATTAAAAATGACACGTA,8.55
19,TAATATATATATATGGTGCATTTAATTTATATATAA,10.8
20,AATACAATAAAATAGTGTACATATATATTATGTATA [XGTACX_site8258],6.93
21,TGTGCACATAATTAGTGTACATTTTTTATTTAGACA [XGTACX_site317],10.9
22,GTATATAAATATATATATATATATATATCTATATTT [CACACA_negctrl_site871],7.42
23,ACGACATATGGATGATGTACTATCTTTATTATACAT [XGTACX_site6857],6.89
24,GAATGTCTAATTTTGATGCACACTTTTGTGCAATTA [CACACA_site2902],8.6

row,Sequence,gcPBM binding intensity (ln)
1,AAAAAAAAAATACAGGTGCAATAAGAAAAAAATGGT,10.2
2,AAAATTTATATAGGCACACAAATAAATTAATACATA [CACACA_site1418],6.76
3,TTTTTGAGTGCACATACACACAGACATACATTTAAA [CACACA_site5813],11.5
4,AATAGAAAAAAATAAGTGCATTTTGGTATTCATCAT [GTGCAC_site9614],8.14
5,TTAATTGACATAAAAAGTACTCATATAGATATGCAC [XGTACX_site6391],8.9
6,ATTTTATGTTGAAAGTGTACGTATTAATATGTAGAA [XGTACX_site245],7.34
7,ACAATATTTTTTTATAAACACACATATATATAAATA [CACACA_site9175],7.18
8,TTTTTTAAATATTATTTTTATGAGTAAATATATTAT [GTGCAC_negctrl_site277],6.71
9,ATATAGGTAAAAAGTATACACACGTTGACACATTCT [CACACA_site1199],6.95
10,ATATCCATAATAAAAACATGCAACAGAAAAAAAAAA [TGCATGCA_site497],7.14
11,TATATATATTTTATATGTACGTATGGAACAATATGA [XGTACX_site8167],7.38
12,AATATTGCACCATTTTGTACATAATATATTCAAATA [XGTACX_site475],10.7
13,ATGTTTTGTAAAATGATTAAATATTAAGATTCAATA [CACACA_negctrl_site1743],6.7
14,TATCCCCTTGTCCATATTAATTGTGACATCATATAT [XGTACX_negctrl_site9],7.09
15,AACAAATATATTAACACACAAACATATAAACCAATG [CACACA_site3970],7.19
16,ATTCGTCACATTTTTTGATATATATATATATATATA [CACACA_negctrl_site1785],9.68
17,TAATTACACTTTAAAAGTACATATATAATAACATTA [XGTACX_site379],7.04
18,AAGAAGAAACGGAAAAGTACAAAGAAGAAATAAGTA [XGTACX_site3680],6.85
19,GTCTAAAAATAAAAAGTGCATTTGTTTAATATTTTG,9.52
20,AAAAAAAAAAAAAATAGTACAATACCCAAATATAAC [XGTACX_site6684],7.3
21,ATAATTATTTAATATATATATATTATTTCGAATGTT [GTGCAC_negctrl_site688],7.03
22,ATATGTTATATAAATATATATATATATATATATATA [TGCATGCA_negctrl_site594],9.55
23,ATATATATATATGTAGTGCATTTTATATATAATATT,9.01
24,AGGAGGATATTACACAGTACCCAGGAAATCTACGGA [XGTACX_site4878],6.82

row,Sequence,gcPBM binding intensity (ln)
1,TAATATTTTAATTGTGTGCACATTAATATTATAAAA,9.3
2,TAGGCCTTAAATCGTGTGCACTTTTTTTTTTTTTTT,10.7
3,TTTATATTTATGATGGGTACACAAAATTTTACCCAT [XGTACX_site1504],6.96
4,AAAAAAAAAATATTTGAACACACGAGGATATATAAA [CACACA_site139],6.89
5,CTTAATTTAATGAAATGTACATATAAAAATATTATA [XGTACX_site3303],7.11
6,AGGTGTATCATAAAATGTACATACATACATACATAA [XGTACX_site4479],7.02
7,ATATATATTGTACTAGTGCATATATATACATATATT,8.43
8,TGAATATGTAAATGCACACCAAAAAAAAAAAAAAAA [CACACA_site3566],7.29
9,TTAATGTTTGAAAGAGTGCACATAACAAAAAAAAAA [GTGCAC_site9623],11.1
10,TATTTTTATTATATGGTGCATATATACATACATATA,10.4
11,TTTTTTAAATATATGGTGCATAGAAAGATATTATAC [GTGCAC_site9984],10
12,CATATAAGACAAAAGGTGCAATTTTAATGCTTTTAT [GTGCAC_site9432],9.98
13,TTATATAATTTAATAGTGCAATTATATTAATTTTTC,7.73
14,TATATGTATGTTTGTGTGCACACATAAATATTATAT,8.48
15,CATACAATAAATATGGTGCATTTTATGTAACCGTTT [GTGCAC_site9420],10.4
16,AATATTTCTCATTTTGTGCACTGAAAAATGTAATAT,10.2
17,CACATATATATGTGTGCATGTTGTATTATATATTTA [TGCATGCA_site632],8.48
18,AGCAAAACAAAAAAATTAAAATTAACATATAATCAT [GTGCAC_negctrl_site393],6.7
19,TAACAAAACCTTATATGTACACACATATACATCACA [XGTACX_site6772],7.16
20,ATCTCTACAAAGTGCACACACGTAAAAACATATATA [CACACA_site6046],10.8
21,AACAACAACTAATATGCACACATTTAAAAACAAAAT [CACACA_site2440],7.5
22,ATTATATATAAGAAGAGTACTGAATATGTGCAATAT [XGTACX_site4471],7.43
23,AAAATTATTTAGTAAGTGCAAAAAAAAAAAAAAAAA,8.21
24,GTTAGGATAGATTAGACATGCACATAAATGCACTTC [TGCATGCA_site561],11

row,Sequence,gcPBM binding intensity (ln)
1,TGAACACACGAGCACACACACACATCTATATTTATA [CACACA_site6607],7.22
2,AGAGACACTTTTTATTGTACAAGAGGAGGTTACCTT [XGTACX_site8768],6.61
3,ATTTATATTACCCTTGCATGTAGGTGCAATTTTTTT [TGCATGCA_site757],11
4,TCATTGAAAATTGTTGCACACATAATAATTAAATAT [CACACA_site8554],7.36
5,ATATAAAATACATGGGTGCAATATATTAAACAAATA [GTGCAC_site9421],10.8
6,TACTATAAGATATATACACACAAGAAATACAAAACG [CACACA_site6764],7.53
7,TATAAATTAAAATGTGTGCACTAAATTGAAATAGAA,10.7
8,ATATATATATATATTGCACACATATAAATATATATA [CACACA_site8167],9.22
9,TAATAAATGTTATTAGTGCATAATAGATAATATATT,8.29
10,AATATTTATGGGTGCACACAAACATACATATATATA [CACACA_site3395],11.8
11,CCCATGCATTTTTGCACACACATATATTTATAAATA [CACACA_site6785],8.16
12,AAAATTATACACACACGTACATATAAATAGAAATAT [XGTACX_site1753],7.12
13,TAAAAATAATATTAATGTACATTACATATTAATATA [XGTACX_site1019],6.83
14,CCAATGTTTTCTTGTGTACACATCATTAAAGAAAAA [CACACA_site5300],7.96
15,TTTATATTTATCCAAAGTACTTTTTAAAAACATACC [XGTACX_site4518],7.36
16,GTATTATTTTATGATGCATGTGTATTTCATATATGC [TGCATGCA_site660],6.98
17,TATTTATTTTTTTTTGTGCACTTAATATAATCTTAC,10.4
18,TACGTAATAATATGCACACAAATAAACTTTATAAAT [CACACA_site3501],8.22
19,ATATATATATATGCATGTACATATATTTGTTATATC [XGTACX_site3197],9.3
20,TTATATAGGCAGATGGTGCATCTATTTATAAGCAAC,10.7
21,CCGTTGAACATATATGCACACACATAAAATAAAAAA [CACACA_site8761],7.65
